In the library only some 21% were active in any assay of this set; here they are far more common.
HCV inh: inhibitors of hepatitis C virus infection; Huh7.5.1 HCVcc-Cre infection, luciferase reporter, 44 h; Potency, µM (series often up to 41.8 µM), for the others: at the top dose activity change, negative = inhibition, usual class: inhibitors; 340,000 compounds, 3.4% hits; AID 651820; note: potency is the fitted concentration of half-maximal effect; % is set by controls: 0 for no effect and ±100 for the full control effect
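Antiviral activity was scored by luciferase reporter output from cells infected with HCVcc-Cre (~0.5 moi) in presence of compound, 44 h infection period, cells seeded 1,000/well 4 h prior.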
AMA1 RON2 block: AMA1-RON2 (P. falciparum) interaction inhibition. AlphaScreen AMA1-biotinylated RON2 peptide binding. Potency, µM (highest dose often 58.2 µM), without a hit: at the highest dose activity change, negative = inhibition, actives largely listed as inhibitors. 360,000 compounds, 0.2% hits;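 note: potency is the fitted concentration of half-maximal effect; 0% = vehicle wells and -100% = peptide control; nearly all actives have a fitted effect of over 45% in size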
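AMA1 (3D7) with his tag at 25 nM final met compounds first, then biotinylated RON2 peptide at 25 nM; detection used donor plus acceptor beads, 10 µg/mL apiece, read by AlphaScreen after 30 min at room temperature.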
Cycloheximide cs: counter-screen hit for Shiga toxin inhibitors, cycloheximide | cell reporter, cycloheximide protein synthesis inhibition counterscreen | 300,000 compounds, 12% hits | max response, %; in the data active = max response mostly above about 13%, no sharp cut-off; inactive = mostly below about 14%; note: read at 38.3 µM for the half of the compounds with a filed dose; 0% is about no effect
Pf growth 48h: inhibits P. falciparum growth in the first generation, 48 h. P. falciparum luciferase growth in erythrocytes, 48 h. Potency, µM (titrated, usually from 28.7 µM), inactives show at the top dose activity change, negative = inhibition, actives largely listed as inhibitors. AID 504832. 310,000 compounds, 5.9% hits; note: potency is the fitted concentration of half-maximal effect; % is set by controls: 0 for no effect and ±100 for the full control effect
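Compounds are pin-transferred into medium, infected erythrocytes (2% hematocrit, 0.1% parasitemia final) are added, and plates sit one parasite generation at 37 C in 5% CO2. Detection reagent is then added and luminescence measured.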
Pf growth 96h: P. falciparum growth inhibition at 96 hours | P. falciparum luciferase reporter growth, 96 h | Potency, µM (titrated, usually from 28.7 µM), for the others: top-dose activity change, negative = inhibition, usual class: inhibitors | 320,000 compounds, 6.9% hits; note: potency is the fitted concentration of half-maximal effect; % is set by controls: 0 for no effect and ±100 for the full control effect
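Two-generation exposure (96 h) targets delayed-death phenotype. Reporter parasites carrying integrated firefly luciferase, in red cells at 2% hematocrit and 0.05% parasitemia final, kept at 37 C, 5% CO2; luminescence loss indicates inhibition.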
Shiga inhibitor: blocks Shiga toxin action in Vero cells. AID 2315. Vero cells, Shiga toxin protein synthesis inhibition reporter. 290,000 compounds, 9.2% hits. inhibition, % at 38.7 µM; in the data active = inhibition mostly above about 28%, no sharp cut-off; inactive = mostly below about 43%; note: 0% is about no effect
* marks the source's active call; other numbers are inactive results; [ ] = another dose, or the depositor's remark. Unless noted, calls come from the whole dose curve; as a rule, active = well fitted curve in the direction sought with a large enough effect; inconclusive = small, poorly fitted or top-dose-only effect, or another doubt; inactive = no such curve, though single readings can be large; an effect the other way counts as inactive or inconclusive.

CC(C)Cc1nc(N2CCN(C(=O)C(C)C)CC2)c(C#N)c2c1CCC2 was read as HCV inh -22%, AMA1 RON2 block -17%, Cycloheximide cs 54*, Pf growth 48h 151%, Pf growth 96h inconclusive and Shiga inhibitor 48.
For COc1ccc(-c2noc(CCC(=O)N3CCN(c4ccccc4Br)CC3)n2)cc1 the results were HCV inh -41% and AMA1 RON2 block 0%.
COc1ccc(C(CNC(=O)COc2cccc(C(F)(F)F)c2)N2CCCC2)cc1 (stereo unspecified) was read as HCV inh inconclusive, AMA1 RON2 block 5%, Pf growth 48h 10µM* and Pf growth 96h 12µM*.
Screening CC(C)N(C(=O)[C@H]1CC(CC(=O)NCCCN(C)C)C(=O)N2CCc3c([nH]c4ccccc34)[C@]12C)C(C)C (stereo partly specified) returned HCV inh -13% and AMA1 RON2 block 17%.
`Cc1cc(Br)cn2c(Cc3cccc(F)c3)c(C3CCCCC3)nc12` gave AMA1 RON2 block -13%.
For CC(C)(C)C(=O)Nc1cccc(-c2ncon2)c1 the results were HCV inh 18%, AMA1 RON2 block -14%, Cycloheximide cs 2, Pf growth 48h 46%, Pf growth 96h 37% and Shiga inhibitor -1.
Screening CCn1c(SCC(=O)N/N=C/c2c[nH]c3ccccc23)nnc1-c1ccc(C(C)(C)C)cc1 returned HCV inh inconclusive, AMA1 RON2 block 0%[2.32 µM], Cycloheximide cs 1, Pf growth 48h inconclusive, Pf growth 96h 10µM* and Shiga inhibitor 4.
Screening Cc1c(C(=O)N(C)C)sc2c1c(=O)n(-c1ccc(Cl)c(Cl)c1)c(=O)n2CC(=O)Nc1ccc(Br)cc1F returned Cycloheximide cs 2 and Shiga inhibitor -9.
Screening Cc1ccc(C)c(N2CCN(CCCNC(=O)CCC(=O)N3CCOc4ccc(Cl)cc43)CC2)c1 returned Cycloheximide cs -1, Pf growth 48h inconclusive, Pf growth 96h 13% and Shiga inhibitor -6.
Screening Cc1cc(Nc2ccccc2)nc(-c2ccccc2O)n1 returned HCV inh 0.63µM*, AMA1 RON2 block 4%, Cycloheximide cs 35*, Pf growth 48h 29% and Shiga inhibitor 107*.
For C=CCSc1nnc(-c2ccc(Cl)cc2Cl)o1 the results were HCV inh -9%, AMA1 RON2 block 20%, Cycloheximide cs 43*, Pf growth 48h 197%, Pf growth 96h 44% and Shiga inhibitor 92*.
Screening CCOc1ccccc1/C=C(/NC(=O)c1ccccc1)C(=O)N1CCCCC1 returned HCV inh -16%, AMA1 RON2 block -28%, Cycloheximide cs 11, Pf growth 48h inconclusive, Pf growth 96h 98% and Shiga inhibitor 9.
Screening CC1=C(CC(=O)NCC(=O)NCC(=O)O)c2cc(F)ccc2/C1=C/c1ccc(S(C)=O)cc1 (stereo unspecified) returned HCV inh -3%, AMA1 RON2 block 0%, Cycloheximide cs 6, Pf growth 48h 12%, Pf growth 96h -11% and Shiga inhibitor -5.
CCOc1ccc(C(=S)N2CCN(C)CC2)cc1 was read as HCV inh -3%, AMA1 RON2 block -1%, Cycloheximide cs -1, Pf growth 48h -1%[5.75 µM], Pf growth 96h inconclusive and Shiga inhibitor 24.
Screening C=CCn1c(NS(=O)(=O)c2ccccc2)c(S(=O)(=O)c2ccc(C)cc2)c2nc3ccccc3nc21 returned HCV inh -14%, AMA1 RON2 block 17%, Cycloheximide cs 9, Pf growth 48h 3.3µM*, Pf growth 96h inconclusive and Shiga inhibitor 16.
`O=C(OCC#Cc1c(COC(=O)c2ccccc2)nnn1Cc1ccccc1)c1ccccc1` gave HCV inh -26%, AMA1 RON2 block 11%, Cycloheximide cs -1, Pf growth 48h inconclusive, Pf growth 96h 31% and Shiga inhibitor -5.
Cc1ccc(-n2nc(C)c3c2OC(N)=C(C#N)C3c2ccoc2)cc1 (stereo unspecified) was read as HCV inh 6%, AMA1 RON2 block -6%, Cycloheximide cs 25* and Shiga inhibitor 52.
`O=C(Nc1ccc(Oc2ccccc2)nc1)C1CCN(Cc2ccccc2)CC1` gave HCV inh inconclusive, AMA1 RON2 block 5%, Cycloheximide cs 1, Pf growth 48h -16%, Pf growth 96h -27% and Shiga inhibitor -16.
COc1ccc(C(=O)c2coc3ccc(O)c(CN4CCCC4)c23)cc1 was read as HCV inh -30%, AMA1 RON2 block -8%, Cycloheximide cs -2, Pf growth 96h inconclusive and Shiga inhibitor -5.
CCCN(CCC)CC(O)Cn1cc(/C=C/C(=O)c2ccccc2)c2ccccc21 (stereo unspecified) was read as HCV inh inconclusive, AMA1 RON2 block -23%, Cycloheximide cs -2, Pf growth 48h inconclusive, Pf growth 96h -15% and Shiga inhibitor 42.
Cc1cc(Cl)c2oc(C(=O)N(C)Cc3ccon3)c(C)c2c1 was read as HCV inh inconclusive, AMA1 RON2 block 16%, Cycloheximide cs 48*, Pf growth 48h 30%, Pf growth 96h 0% and Shiga inhibitor 95*.
`CC(C)c1ccc(S(=O)(=O)/N=C2/C=CC(=O)c3ccccc32)cc1` gave Cycloheximide cs 15, Pf growth 48h 8.3µM*, Pf growth 96h 58% and Shiga inhibitor 6.
`O=C(NNC(=O)c1ccc(O)cc1O)c1ccc(Cl)cc1` gave HCV inh -3%, AMA1 RON2 block -1%, Cycloheximide cs 7, Pf growth 48h 86%, Pf growth 96h inconclusive and Shiga inhibitor 43.
`O=C(Nc1ccc(Nc2ccccc2)cc1)c1c(F)c(F)c(F)c(F)c1F` gave HCV inh inconclusive, AMA1 RON2 block -29%, Cycloheximide cs 0, Pf growth 48h 45% and Pf growth 96h 4%.
`CC(=O)c1cn(CCOc2cc(C)ccc2C)c2ccccc12` gave HCV inh 1.8µM*, AMA1 RON2 block 13%, Cycloheximide cs -2, Pf growth 48h inconclusive, Pf growth 96h inconclusive and Shiga inhibitor -7.
CCSc1nnc(-c2cccc(S(=O)(=O)N(CC)CC)c2)n1Cc1ccccc1 was read as HCV inh 4%, AMA1 RON2 block 17%, Cycloheximide cs -1, Pf growth 48h 15µM*, Pf growth 96h 17% and Shiga inhibitor -21.

Source: PubChem (National Center for Advancing Translational Sciences (NCATS))
